LYPLA1 inh – counter-screen for PME1 inhibitors: inhibitors of human LYPLA1 | O75608 | recombinant LYPLA1, FP-Rh probe fluorescence polarization | inhibition, % at 5.9 µM | actives 0.16% (n = 320,000) | AID 2174;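 active = inhibition above the mean of all tested compounds plus 3 SD, set per campaign, cut at about 14% in these data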;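 note: inhibitors block serine hydrolase probe labeling of LYPLA1 so polarization falls; 0% = enzyme with DMSO and 100% = wells lacking LYPLA1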
Target sequence (O75608 whole entry, looked up): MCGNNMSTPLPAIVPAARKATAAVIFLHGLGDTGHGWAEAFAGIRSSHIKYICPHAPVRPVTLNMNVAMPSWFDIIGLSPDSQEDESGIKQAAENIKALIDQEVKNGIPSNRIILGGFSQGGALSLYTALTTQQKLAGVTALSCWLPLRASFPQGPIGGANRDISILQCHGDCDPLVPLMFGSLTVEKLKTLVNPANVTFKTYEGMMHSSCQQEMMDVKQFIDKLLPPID
GSTO1 counter – GSTO1 inhibition, counter-screen for RBBP9 inhibitors. P78417. recombinant GSTO1, activity-based probe fluorescence polarization. inhibition, % at 5.96 µM. actives 1.1% (n = 300,000);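 active = inhibition above the campaign mean inhibition plus 3 SD, cut at about 35% in these data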;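 note: 0% = GSTO1-1 with DMSO and 100% = wells lacking GSTO1-1 enzyme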
LYPLA2 counter – counter-screen for PME1 inhibitors: inhibitors of human LYPLA2 | inhibition, % at 5.9 µM | recombinant LYPLA2, FP-Rh probe fluorescence polarization | AID 2177 | O95372 | actives 0.38% (n = 320,000);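 active = inhibition above the screen-wide mean plus 3 SD, limit set per campaign, cut at about 26% in these data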;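 note: 0% = LYPLA2 with DMSO and 100% = wells lacking LYPLA2 enzyme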
Fam108B counter – Fam108B inhibition, counter-screen for RBBP9 inhibitors; recombinant Fam108B, FP-Rh probe fluorescence polarization; inhibition, % at 9.51 µM; actives 0.33% (n = 300,000); AID 1947;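 active = inhibition above the screen mean inhibition plus 3 SD, computed separately per campaign, cut at about 18% in these data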;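 note: inhibitors lower polarization as less probe binds the enzyme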
PAD4 inh – inhibitors of human PAD4; Q9UM07; actives 0.41% (n = 330,000); recombinant PAD4, RCA probe fluorescence polarization; inhibition, % at 6.36 µM; AID 485272;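 active = percent inhibition above a cutoff equal to the mean of all tested compounds plus 3 SD, cut at about 15% in these data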;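 note: 0% = PAD4 with RCA probe and DMSO and 100% = probe without PAD4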
PME-1 primary – PME-1 (human) inhibition; inhibition, % at 5.9 µM; actives 0.53% (n = 320,000); Q9Y570; recombinant PME-1, FP-Rh probe fluorescence polarization;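 active = inhibition above the campaign mean of all compounds plus 3 SD, cut at about 26% in these data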;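 note: competitive labeling of PME-1 active site by serine hydrolase directed probe; 0% = PME-1 with DMSO and 100% = wells lacking PME-1 enzyme; inhibitors block probe labeling so polarization falls and inhibition rises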
Target sequence (Q9Y570 whole entry, looked up): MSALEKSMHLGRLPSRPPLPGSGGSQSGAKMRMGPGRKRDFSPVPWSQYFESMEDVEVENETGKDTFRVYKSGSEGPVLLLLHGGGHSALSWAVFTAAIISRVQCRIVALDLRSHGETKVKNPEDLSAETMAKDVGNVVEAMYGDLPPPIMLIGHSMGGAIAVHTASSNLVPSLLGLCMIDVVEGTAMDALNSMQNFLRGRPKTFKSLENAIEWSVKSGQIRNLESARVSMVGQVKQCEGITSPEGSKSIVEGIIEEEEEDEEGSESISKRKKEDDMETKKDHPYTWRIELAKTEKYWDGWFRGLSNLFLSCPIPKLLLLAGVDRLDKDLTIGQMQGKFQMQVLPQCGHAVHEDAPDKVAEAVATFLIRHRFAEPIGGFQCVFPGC
* marks the source's active call; other numbers are inactive results; / = no result given. Only some compounds are listed: those with a hit (about 1.8% of all), similar ones and a draw of the others.

SMILES	LYPLA1 inh	GSTO1 counter	LYPLA2 counter	Fam108B counter	PAD4 inh	PME-1 primary
COc1ccccc1NC(=O)c1cc2ccc(O)cc2o/c1=N\O	2	-9	7	16	-1	27*
CN1CCN(C(c2ccc(Br)cc2)c2cc(Cl)c3cccnc3c2O)CC1 (stereo unspecified)	-10	-12	-1	-4	-4	6
COc1ccc(CCC(=O)Nc2ccc3c(c2)OCO3)cc1OC	2	35*	13	-3	-4	5
O=C(O)CC1(CC(=O)N2CCC(C(=O)O)CC2)CCCC1	-3	1	-2	0	0	-4
CS(=O)(=O)c1sc(C#N)c2c1C(=O)CC(c1ccccc1)C2 (stereo unspecified)	-8	-67	-9	-11	9	-14
CN(C(=O)c1ccc(NC(=O)Cc2cccc(NC(=O)C3CCCN(C(=O)C4CCCCC4)C3)c2)cc1)C1CCCC1 (stereo unspecified)	-1	/	1	/	-3	4
CC(=O)n1cc(N(C(=O)CCl)c2ccccc2)c2ccccc21	1	77*	8	-4	13	1
CCCCN(C(=O)CSc1nnc(Nc2ccccc2)s1)c1c(N)n(CCC)c(=O)[nH]c1=O	-4	-4	-11	-11	20*	-2
O=C(Nc1ccc([N+](=O)[O-])cc1)Nc1nc(-c2ccc(Cl)s2)cs1	-24	-9	-15	11	-13	44*
CCOC(=O)C(C(C)=O)c1c(Br)c(O)c(O)c2c(C(=O)c3ccc(C)cc3)coc12 (stereo unspecified)	-5	67*	3	6	2	0
CN(CC(=O)Nc1ccccc1C(F)(F)F)C(=O)CSc1nc(N)cc(N)n1	-2	/	-5	/	0	12
C=C(C)Cn1c(SCC)nc2ccccc2c1=O	-2	12	-1	3	-3	-6
CC(C)(C)Cc1nnc(NC(=O)CCC2CCCCC2)s1	-1	9	-1	1	-2	-4
CC(=O)Nc1ccc(C(=O)OCC(=O)Nc2ccccc2Sc2ccccc2)cc1	-8	-26	-21	-15	-2	2
CC(OC(=O)c1cc(S(=O)(=O)N2CCOCC2)ccc1F)C(=O)NC1CCCC1 (stereo unspecified)	6	/	8	/	1	4
O=C(NC(=O)c1cc([N+](=O)[O-])ccc1Cl)C1=C(N2CCCC2)COC1=O	/	/	/	/	-4	/
Cc1cccc(C2c3[nH]c4ccccc4c3CCN2C(=O)c2cc(CC(C)C)nc(C)n2)n1 (stereo unspecified)	0	3	-9	0	-6	6
O=C(COC(=O)CCS(=O)(=O)c1ccccc1)Nc1ccc(N2CCCCC2)cc1	-3	/	0	/	-2	3
O=C(NCCC1=CCCCC1)C1CCN(S(=O)(=O)c2cccs2)CC1	1	-2	0	-1	1	28*
Cc1cccc(OCC(=O)NNC(=O)c2ccc3nc[nH]c3c2)c1	1	/	7	/	-5	3
N#Cc1c(-c2ccccc2)nc(SCC(=O)Nc2nnc(C(F)(F)F)s2)[nH]c1=O	1	67*	2	3	-5	-8
CC1(C)CC(=O)C2=C(C1)N(CCN1CCOCC1)C1=C(C(=O)CC(C)(C)C1)C2c1ccc(Cl)cc1	-1	-6	3	-6	-2	5
Oc1ccc(Br)cc1-c1nc2cnccn2c1NC1CCCC1	0	3	-3	10	-3	26*
CC/C(=N/Nc1ccc(Cl)cc1)c1cnnc(SC)n1	0	50*	4	1	-2	2
CC(C)c1onc(C(=O)NCc2ccc(F)cc2)c1[N+](=O)[O-]	9	37*	6	-2	5	6
SMILES	LYPLA1 inh	GSTO1 counter	LYPLA2 counter	Fam108B counter	PAD4 inh	PME-1 primary
Cc1ccccc1N1CCN(C2CCCN(C(=O)CCN3CCCCO3)C2)CC1 (stereo unspecified)	-3	9	-3	-3	-3	1
CCc1ccc2[nH]c(O)c(N=NC3=NC(=O)CS3)c2c1	5	29	3	17	3	32*
CCOc1ccccc1CN1CCN(Cc2ccon2)CC1CCO (stereo unspecified)	4	0	6	5	-5	0
CCOC(=O)c1c(C)[nH]c(C)c1S(=O)(=O)N(C)CC(=O)Nc1cc(C)ccc1OC	-3	-1	2	4	0	26*
CC(=O)N1CCN(C(=O)CCc2nnc(CCCCc3ccccc3)o2)CC1	-3	10	-5	-3	-7	-3
CN(CC(=O)Nc1ccc(Cl)c(C(F)(F)F)c1)C(=O)C1CSC2(C)CCC(=O)N12 (stereo unspecified)	0	8	2	-4	6	4
O=C(Nc1ccccc1)Nc1ccc2snnc2c1	-19	-32	-9	-2	-1	-22
Cn1cnnc1SCc1ccc(C(=O)N=Nc2c(O)n(Cc3ccc(Cl)cc3)c3ccccc23)cc1	4	-3	26*	-1	-7	4
CCOc1ccc(C(=O)N/N=C/c2ccc(-c3ccc(S(=O)(=O)Nc4ncccn4)cc3)o2)cc1	-8	-18	-7	-3	-2	-7
Cc1cc(-c2ccc(N=Nc3c(S(=O)(=O)O)cc4cc(S(=O)(=O)O)cc(N)c4c3O)c(C)c2)ccc1N=Nc1c(S(=O)(=O)O)cc2cc(S(=O)(=O)O)cc(N)c2c1O	-22	-76	-19	36*	-45	3
CN(C)c1ccc(NC(=O)Nc2ccc3snnc3c2)cc1	-9	10	1	9	-1	32*
C[C@H]1[C@H](c2ccccc2)C[C@@H](C(=O)O)C1(C)C	0	9	0	-3	0	-6
CCc1nnc(NC(=O)CSc2nc(C)c3c(c2C#N)CCCC3)s1	0	14	3	5	0	33*
CC(CCc1ccccc1)NC(=O)CN1CCSc2ccccc21 (stereo unspecified)	-3	36*	-6	2	-7	14
Nc1c(N=Nc2ccccc2F)c(=O)[nH]n1-c1ccccc1	-1	2	1	10	6	36*
O=C(N=Nc1c(O)[nH]c2ccccc12)c1cccs1	3	4	2	5	3	28*
COc1cc(/C=N/NC(=O)c2ccccc2)ccc1O	1	3	-5	4	-8	-7
CCC(=O)Nc1nc(C)c(-c2csc(Nc3cccc(O)c3)n2)s1	4	1	12	16	-2	30*
C/C(=N/Nc1nc(-c2ccccc2F)nc2ccccc12)c1ccccc1O	-15	6	-14	7	-5	26*
O=C(Nc1nnc(/C=C/c2ccccc2)s1)c1ccco1	0	-5	0	5	-2	26
CCc1ccc(-n2nc3cc(C)c(N)cc3n2)cc1	-2	36*	1	2	-3	3
c1ccc(-c2ccc(C3CCCN3)cc2)cc1 (stereo unspecified)	-2	5	-8	-1	-1	33*
CCc1ccc2c(c1)c(N=NC1=NC(=O)CS1)c(O)n2CC	-1	-49	-1	6	-1	5
CC(NC(=O)c1cc(-c2ccc(Br)cc2)on1)c1ccccc1 (stereo unspecified)	1	4	-5	-4	-4	0

Source: PubChem BioAssay
